# HIF act – HIF pathway transcriptional activation. U2OS HRE-luciferase reporter, luminescence; normalized: DMSO 0%, desferrioxamine 100%. activation, % at 7.5 µM (by protocol). hit rate 0.32% among 300,000. AID 1910;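 active means mean activation of at least 10% of the iron chelator positive control signal, with at least half of replicates also reaching 10%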
# CFTR F508del cor – CFTR F508del correction in bronchial cells | CFBE cells, YFP halide quenching; stimulated with forskolin plus potentiator P3; % fluorescence drop versus neutral controls | activity (quench increase), % at 7.58 µM | hit rate 0.36% among 350,000 | AID 720511;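 active means mean added fluorescence quench of at least 8% versus neutral control, with both replicates also reaching 8%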;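 further: cells transiently co-express mutant CFTR-F508del with the halide-sensitive YFP; corrector assay measuring rescue of mutant channel to the surface after 24 h compound exposure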
# Jurkat NFkB inh – inhibitors of the PMA/ionomycin-induced NF-kB reporter in Jurkat cells; PMA/ionomycin-induced NF-kB luciferase reporter, luminescence; inhibition, % at 4 µM; hit rate 0.53% among 330,000; AID 435003; in the data active means inhibition above about 50%
# 697 NFkB inh – inhibitors of the PMA/ionomycin-induced NF-kB reporter in 697 B cells; 697 B-cell NF-kB luciferase reporter, 16 h; inhibition, % at 4 µM; hit rate 0.33% among 330,000; in the data active means inhibition above about 35%
# Hits are given with their value; – = inactive; ? = inconclusive; · = no result given. Sampled rows, rich in hits. Any-hit rate of the full collection: about 0.93%.
SMILES,HIF act,CFTR F508del cor,Jurkat NFkB inh,697 NFkB inh
O=C(C(Cc1ccccc1)n1cccc1)N1CCCCCC1 (stereo not drawn),–,–,–,–
CO[C@@H]1CN(C)C(=O)c2cc(NS(=O)(=O)CC(F)(F)F)ccc2OC[C@H](C)N(C(=O)NC(C)C)C[C@@H]1C,·,–,·,·
C[C@@H]1CN([C@@H](C)CO)C(=O)Cc2cc(N(C)C)ccc2O[C@H]1CN(C)S(=O)(=O)c1cccs1,·,–,·,·
COc1cc(C(=O)Nc2ccccc2C(=O)Nc2ccccn2)cc(OC)c1OC,–,12.7,–,–
CCOc1cccc(-c2c(C(=O)N/N=C/c3cccnc3)nnn2-c2nonc2N)c1,–,–,–,–
O=C(C[C@H]1C=C[C@@H](NS(=O)(=O)c2ccccc2F)[C@H](CO)O1)NCCCN1CCOCC1,·,–,·,·
Cc1cc(C)nc(N/N=C/c2cc(Br)ccc2O)n1,34,–,–,–
COCC(=O)N1CC2(CCN(C(=O)NC(C)C)CC2)c2c(n(C)c3cc(OC)ccc23)[C@H]1CO,·,–,·,·
CC1=NN2C(=N)/C(=C\c3cc(C)n(Cc4ccccc4)c3C)C(=O)N=C2S1,55,–,–,–
CC(C)(C)c1ccccc1NC(=O)CN1C(=O)NC2(CCCCCC2)C1=O,·,30.0,–,–
Cc1noc(C)c1S(=O)(=O)Nc1ccc2c(c1)C(=O)N([C@@H](C)CO)C[C@H](C)[C@@H](CN(C)C(=O)Cc1ccccc1)OCCCC[C@H](C)O2,·,–,·,·
Cn1c(SCC(=O)NC2CCS(=O)(=O)C2)nnc1-c1ccco1 (stereo not drawn),·,–,–,–
CN(c1ccc(O)cc1)c1nc(-c2cccs2)cs1,–,12.6,–,–
Nc1c(C(=O)c2ccco2)oc2ccccc12,–,14,–,–
COc1ccc2c3c(n(C)c2c1)[C@@H](CO)N(Cc1ccc(Cl)cc1)CC31CN(CC2CC2)C1,·,–,·,·
NC(=S)N=Nc1c(O)[nH]c2ccccc12,–,·,–,–
Cc1cc(N2CCOCC2)n2nc(C)c(-c3ccc(Cl)cc3)c2n1,–,–,–,–
CCN(CC)CCNc1ccc(CO)c2oc3cc(Cl)ccc3c(=O)c12,·,9.0,·,·
Cc1ccc(-c2ccc3c(c2)O[C@H](CN(C)Cc2ccccn2)[C@@H](C)CN([C@H](C)CO)S3(=O)=O)cc1,·,16,·,·
Cc1cc(C)n(CCC(=O)N/N=C/c2c(O)ccc3ccccc23)n1,16.7,–,–,–
CNNC(=O)C(C)NC(=O)c1ccc(Br)cc1 (stereo not drawn),38,·,–,–
OC[C@H]1[C@H](c2ccc(C#CC3(O)CCCC3)cc2)[C@H]2CN(Cc3ccccc3F)CCCCN21,·,8.9,·,·
CC(=O)N(C)C[C@@H]1Oc2cc(C#Cc3ccc(F)cc3)ccc2S(=O)(=O)N([C@H](C)CO)C[C@@H]1C,·,8.0,·,·
C[C@H]1CN([C@@H](C)CO)S(=O)(=O)c2ccc(C#Cc3ccc(F)cc3)cc2O[C@H]1CN(C)C(=O)NC1CCCCC1,·,10,·,·
CNC(=O)C[C@H]1CC[C@@H]2[C@@H](COc3ccc(NC(=O)c4cscn4)cc3C(=O)N2C)O1,·,–,·,·
SMILES,HIF act,CFTR F508del cor,Jurkat NFkB inh,697 NFkB inh
C[C@@H]1CN([C@H](C)CO)C(=O)c2cc(NS(C)(=O)=O)ccc2O[C@@H](C)CCCCO[C@H]1CN(C)C(=O)Nc1ccc(F)cc1,·,–,·,·
COc1ccccc1OCC(=O)N/N=C/c1c(O)ccc2ccccc12,17.7,–,–,–
CN(C)CC(=O)N[C@@H]1CC[C@@H](CCNC(=O)C2CC2)O[C@@H]1CO,·,–,·,·
CC(=O)Nc1ccc2cc3ccc(NC(C)=O)cc3nc2c1,–,10.0,·,·
CCCC(=O)Nc1ccc2c(c1)C(=O)N(C)[C@@H]1CC[C@@H](CC(=O)Nc3ccccc3)O[C@@H]1CO2,·,–,·,·
CC(C)NC(=O)Nc1ccc2c(c1)CC(=O)N([C@@H](C)CO)C[C@@H](C)[C@@H](CN(C)C(=O)NC(C)C)O2,·,–,·,·
C=CCN=c1scc(-c2ccc3c(c2)NC(=O)CO3)n1/N=C(\C)c1ccccn1,·,8.7,·,·
CN1CCN(C2Cc3ccc(F)cc3Sc3cc(F)c(Cl)cc32)CC1 (stereo not drawn),39.3,–,–,–
C[C@@H]1CN([C@@H](C)CO)S(=O)(=O)c2ccc(C#Cc3ccccc3F)cc2O[C@@H]1CN(C)C(=O)c1ccc2c(c1)OCO2,·,–,·,·
COCC(=O)N1[C@H](C(=O)N2CCCCC2)[C@@H](CO)[C@@H]2Cn3c(ccc(C4=CCCC4)c3=O)[C@@H]21,·,–,·,·
COc1ccccc1NC(=S)N(Cc1ccco1)Cc1cc2cc(C)cc(C)c2[nH]c1=O,–,10,–,–
COc1ccc(CC(NC(C)=O)C(=O)NC2CCN(C(=O)Nc3ccc(Cl)cc3)CC2)cc1OC (stereo not drawn),36.5,·,–,–
Nc1ccc(C(=O)Nc2ccc3nc(-c4ccncc4)[nH]c3c2)cc1,256,–,–,–
O=C(OCCNc1ncc(C(F)(F)F)cc1Cl)c1ccc(S(=O)(=O)N2CCOCC2)cc1,–,·,–,–
O=C(N[C@@H]1CC[C@@H](CCn2cc(-c3cccnc3)nn2)O[C@@H]1CO)c1ccccc1F,·,–,·,·
CCCCNC(=O)CSc1nc2ccc(C)cc2[nH]1,–,17,–,–
Oc1cccc(/C=N/c2c(-c3ccco3)nc3ccccn23)c1,18,·,–,–
CSc1ccc(/C=N/NC(=O)CN2CCN(Cc3ccccc3Cl)CC2)cc1,–,·,–,–
C[C@@H]1CN([C@@H](C)CO)C(=O)c2cc(Br)cnc2O[C@@H]1CN(C)C(=O)C1CCC1,·,–,·,·
C[C@H](CO)N1C[C@H](C)[C@H](CN(C)Cc2ccncc2)Oc2ncc(C#CC3CCCC3)cc2C1=O,·,–,·,·
COc1ccc(NC(=O)c2nc(C)c(C3(C)CC(c4cccnc4)=NO3)s2)cc1 (stereo not drawn),–,17,–,–
CN1C(=O)c2cc(NC(=O)c3ccc(Cl)cc3)ccc2OC[C@@H]2O[C@H](CC(=O)NCc3cccc(F)c3)CC[C@H]21,·,12,·,·
C=C1SC(Nc2c(C)cc(C)cc2C)=NC12CCCCC2,–,11,–,–
O=c1c2ccccc2nc(N/N=C/c2ccc(O)cc2)n1O,–,·,–,–
Nc1[nH]c(C(=O)c2ccccc2)c(-c2ccccc2C(F)(F)F)c1C(=O)NCCc1c[nH]c2ccccc12,·,9.8,·,·
SMILES,HIF act,CFTR F508del cor,Jurkat NFkB inh,697 NFkB inh
O=C(NC1Cc2ccccc2C1)[C@H]1[C@H](CO)[C@H]2Cn3c(ccc(-c4ccccc4)c3=O)[C@@H]1N2,·,–,·,·
CN1CCN(C(=O)C[C@@H]2CC[C@H]3[C@H](COc4ccc(NC(=O)c5cscn5)cc4C(=O)N3C)O2)CC1,·,–,·,·
COc1ccc(CCNS(=O)(=O)c2ccc(N3CCCC3=O)cc2)cc1,–,·,–,–
O=C(NNC(=S)Nc1ccc(Cl)c(Cl)c1)c1ccccn1,60,?,–,–
CC(C(=O)Nc1ccccc1-c1ccccc1)N(C)Cc1nc2ccccc2c(=O)[nH]1 (stereo not drawn),57.0,–,–,–
COc1cccc(-c2ccc3c(c2)[C@@H]2[C@@H](CCN2C(=O)c2ccc4c(c2)OCO4)[C@H](CO)N3C)c1,·,–,·,·

# High-throughput results from PubChem BioAssay.
